Measured values taken from the supplement of paper PMC3334620.
In all, about 33,000 sequences were measured (“E-score (-0.5 to 0.5)”: median about -0.0059, highest 2% from about 0.26 on). This excerpt belongs to a sample that is enriched for the highest values.

Target: T1, Cin5 (UniProt P40917)
T1 sequence: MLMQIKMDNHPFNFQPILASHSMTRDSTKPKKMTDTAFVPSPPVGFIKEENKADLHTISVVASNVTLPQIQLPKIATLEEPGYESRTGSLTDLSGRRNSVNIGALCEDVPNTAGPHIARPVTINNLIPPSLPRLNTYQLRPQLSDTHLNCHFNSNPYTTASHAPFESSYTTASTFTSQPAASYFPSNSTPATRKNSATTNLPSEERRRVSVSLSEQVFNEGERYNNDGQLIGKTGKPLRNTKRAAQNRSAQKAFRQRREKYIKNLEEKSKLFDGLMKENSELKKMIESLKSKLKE
Experiment: PBM E-score (8-mer binding enrichment) (E-score (-0.5 to 0.5)); higher = stronger / more preferred TF binding
Conditions: protein concentration: 100 nM; construct: GST-full length
Procedure: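 Universal 'all 10-mer' protein binding microarrays (Agilent AMADID 015681) probed with GST-tagged S. cerevisiae TFs (full-length or DBD) made by in vitro transcription/translation (PURExpress), about 100-200 nM. Bound TF was detected with fluorescent anti-GST. Each ungapped 8-mer (which stands for itself and its reverse complement) is scored by the PBM enrichment score (E-score), a modified Wilcoxon-Mann-Whitney statistic from -0.5 to +0.5, computed with the Universal PBM Analysis Suite. Scale: above 0.35 generally sequence-specific binding.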

Sequence	PBM E-score
AAGGGTGA	-0.0502
ACTACGTC	0.00455
GATACAAA	0.173
ATAACGTC	0.0919
AGCTAGGC	-0.14
TGATGTAA	0.329
CGAATTAC	0.0723
ATCATTAA	0.221
AAATGAAA	0.266
ACACATAG	-0.0306
CTTTTGTA	0.205
CTGATCGA	-0.179
CAAAGATA	0.12
ACCGCCGC	-0.101
CGGCTAAG	-0.025
AGGCAGTG	0.141
GATGGTAA	-0.0229
AAATCATA	0.198
ACAACCAG	-0.00422
CAATACAG	0.0431
ACCTAATA	0.246
GCTATCCC	-0.129
ATCAATTC	0.044
ATACCTAA	0.286
AAATATGA	0.245

Sequence	PBM E-score
AGGTTTAT	0.251
ATTGTTAC	0.276
AGTACGTG	-0.096
AGTATTTA	0.0905
ATGTTTTC	0.121
ACAATATA	0.269
TCGGAACA	0.29
AGACACCA	-0.0438
ACAATACG	0.05
AGCTTCGG	-0.187
CTCAGGGA	-0.0496
GACCTTCC	-0.147
ACAACCAC	0.0998
ATGATTTG	0.123
GGACCTGA	-0.107
AACTGTCT	0.0125
GATATGGA	0.244
CTCATTAA	0.175
GTACGTAA	0.397
ACTAATTA	0.228
GACAGTCA	-0.165
TATAGTGA	-0.0129
CACTGAGG	-0.0826
ATGAATAA	0.142
GTAGTAAA	0.149

Sequence	PBM E-score
ATGATTTA	0.268
CCCACCCA	0.21
CGCGTCGA	0.0758
GGTATCAC	0.0115
AACAATTA	0.295
ATGTGATA	0.266
GACGGTCC	-0.201
AAGCCGCG	-0.0409
CATGTAAG	0.13
AACGTAAG	0.274
GTATATTA	0.219
GCCCAGTA	-0.0745
GTCAGCAA	0.267
CATAGCCC	-0.222
CTATGAAA	0.0722
CTATATGC	0.212
CTAGCTAA	0.0272
ATTATTTG	0.206
AACGATGT	0.0581
CCCTAATC	0.0683
AATCGCTG	-0.0284
GGTCCGCA	-0.0684
AGGCGGCG	-0.0941
AATGATAG	0.272
CGAACGCG	0.00852

Sequence	PBM E-score
CGTAAAGC	-0.147
TAGTAAAA	0.137
ATTCCGCA	-0.0146
CTTAGCTA	0.151
ATAGCTAA	0.0506
CCACATAA	0.184
TCCTCGAA	0.043
GGGGTTAA	-0.0418
CCATGTAG	-0.00831
ATATTTGC	0.209
ATTAACAC	0.271
ACAACCAT	0.306
GTATATAA	0.222
CAACCGCC	-0.126
GCTTACCA	0.381
GCTTACAC	0.391
ACGGAACA	0.2
CCGCGCGG	0.307
TTAAGCAA	0.0545
TATCATAA	0.272
GTACCATA	-0.04
AGTAAGCC	0.216
AAGTCTAA	-0.0864
CAATGGTA	0.101
GGCGTGAA	-0.183

Sequence	PBM E-score
AAGATTAC	0.255
ATGCTTTC	0.155
AGGGTGCA	-0.148
CGAGTTCA	-0.0225
ATGACGTC	0.255
CTTTAATA	0.122
GTTAGATA	0.113
ATTAAATG	0.245
CTTACAAA	0.192
CTTTTGAC	-0.0394
ATGCTTGA	0.133
AATATAAT	0.177
ATATATTC	0.248
ATGATAAT	0.272
ATATTAGA	0.159
CCATTATC	0.0699
GTGCAAGA	0.0774
AATGATTC	0.161
CTTATTCA	0.142
ATTAAAAA	0.162
GGTATACC	-0.0512
ATGATCGA	0.0882
CAATCCCG	0.259
ATCAGTGG	0.0229
CCATAAGC	0.215

Sequence	PBM E-score
AGATATAG	0.149
ATTGTCTC	-0.017
ACAAATTA	0.269
AATGGCAG	0.0479
TATGGGGA	0.27
GTGTGTCA	0.0629
ACCGCGCA	0.151
GACTAGAC	-0.179
CCTAGGTA	-0.0942
CCAGTCCC	-0.0959
ATGATAGA	-0.0131
AACCTGAC	0.131
ACCACAGT	0.181
GCCCAATA	0.0485
AAGTCAAC	0.0456
GCTTACTA	0.388
ACAGGACG	-0.133
CAGCGCAA	0.0372
GTACTAAA	0.0965
CGATGACA	0.0915
CTTGCGTC	-2e-05
CGCAGCGC	-0.138
ATCGAGTC	0.0696
GTAACGGA	0.252
AGATGATC	0.119

Sequence	PBM E-score
AACAGCCG	-0.0368
GTTGCGTA	0.068
GCCCATCA	-0.115
CAATCGCA	0.13
AATATGAA	0.258
AATATAGA	0.186
ATAATTAA	0.303
CCCCTCAG	-0.211
AAACATAT	0.269
ATTTTATG	0.208
TACTGCCA	0.0854
ATTACCAG	0.18
CAAGAAGC	0.0478
ACCGCCAA	-0.0388
AGGATTAT	-0.0477
CCGGAGTC	0.014
AAACTAAG	0.185
CTAAGCCA	-0.074
GTAAATTA	0.192
GCATTATA	0.152
CACATAGC	-0.142
AGTAATGA	0.13
ATTAGGTA	0.271
ACAACCCG	-0.0389
AACGATAT	0.285

Sequence	PBM E-score
AAATTAGT	0.293
ACATAACA	0.286
ATGATTCG	0.053
AAGTCAGC	0.293
GTGCCAGA	-0.293
AAAAGCCC	-0.0247
ATAATCAT	0.377
TACATTAA	0.262
AAGTAATC	0.339
GTCTGAAC	-0.16
AGTAGATA	0.306
ATGTATTC	0.104
CTCATTTC	-0.04
AGAAGGAC	-0.211
CGTGCCGA	-0.115
ACAATTGT	0.188
GCCAAGGA	-0.199
ACTATTAT	0.137
CAGACTAG	-0.237
CTATAGTC	-0.063
ATAGTCAC	0.129
ATCCGGCA	0.0463
TATAGCCA	0.111
CGGACTTC	-0.131
AAACTCAT	0.205

Sequence	PBM E-score
GAATATAA	0.112
CATAAGCG	0.267
GTAATTTA	0.27
GCCTTTAC	-0.0984
CAGTAACC	-0.021
CAAAGACG	-0.0507
ACGATTAA	0.0274
AGTTGAAT	0.259
AAATATTT	0.141
CTGCATTA	-0.154
CCCTGTGC	-0.18
TAGATGCA	0.0348
CATATTTA	0.157
TCATAAGA	0.0448
ACCCCGAT	0.155
GGGAAATA	0.0795
TAACCGGA	0.106
CATATATA	0.322
AATGGCAT	0.32
CGGAACGA	0.287
ACGAGCCC	-0.0676
GCATTACA	0.167
AGGAACAA	-0.0886
CAGTATCA	0.0369
GGAAGTCA	0.0165

Sequence	PBM E-score
TCATTAAA	0.353
TACGGGAA	-0.108
ACATAAAT	0.28
ATAAGCAC	0.175
CGACGAAG	-0.0192
GGGGTGTA	-0.208
AAGCCTGG	-0.072
ACTATATA	0.309
CGGCTCGC	0.0606
CGTATTAA	0.106
AATCTAAT	0.0853
GATATATA	0.266
CATTCTGG	0.0333
CAATGAAA	0.0978
AACATACG	0.171
AATATTCA	0.24
ACACGTAC	-0.0415
AGGCTATA	-0.161
ATAATCGG	0.291
AATAATTG	0.0887
AACTCGAT	0.15
CACATAAA	0.183
CCTAATCC	0.029
CAACAATA	0.155
AATGTAAT	0.301

Sequence	PBM E-score
CCCAGGCC	-0.308
AGATATGC	0.0698
ACTACCAC	0.017
CTAAATTC	0.0709
ACCAATAC	0.104
ATCCGGAA	0.227
AACAATTC	0.111
CGATTACG	0.389
ATATCAAA	0.166
CCAGCGAG	-0.0473
GGATCAGA	-0.042
CAGCAAAG	-0.0276
CTAATTAC	0.24
CTTACATC	0.213
GTTCGTAA	0.153
AAGACAAC	0.274
ATATTAAG	0.122
GAGGTGCA	-0.0183
CCGCCACG	-0.222
GAAAAACA	-0.0228
CATCGATG	0.0124
AAGGTCGA	0.146
ACTATATC	0.214
ACGTATTG	0.0396
AAATGATA	0.279

Sequence	PBM E-score
AATATGAG	0.0321
ACGGGCAT	-0.0832
ATAAAGTC	0.113
CATGCTTA	0.259
CAAGCAGA	0.0983
GAATGTAA	0.241
AACAAGTT	0.0368
GATCTAAA	0.0626
GTGAGATA	0.164
ATATAGTC	0.258
AAGCTTAT	0.231
CAATCCCC	0.0168
AATTTACG	0.234
AAGGATCG	0.00025
ATGAATGC	0.167
ACTGCCAC	-0.012
CAGAGTAA	-0.0253
CTATTAAC	0.115
GGTAAGAA	0.011
GAATCTGA	-0.0334
ACCTCATC	0.0947
TCAATGAA	0.159
AAGCTTAC	0.282
GGGGAAAC	-0.0321
ATAATATC	0.221

Sequence	PBM E-score
TAACTAGA	0.306
GTTAGGTA	0.242
ATCCAGAG	0.161
AAAGAGCG	0.0467
AAACCAAT	0.188
ACTAATAA	0.221
ACACATAC	0.0411
ATTCCACA	0.266
GGTAATCA	0.289
CCGCACAG	-0.0131
ATTATCAC	0.234
ACATTCAC	0.093
CTTCGTAA	0.0958
GATAAGCA	0.275
CATGGCGA	-0.0534
GTAAAAGA	0.0603
CGTGCCTA	-0.177
GCAATCAA	0.195
GATTATGC	0.172
ATAAGCAG	0.33
ATATGATA	0.314
TGATAAAA	0.0968
ATCAGTTG	0.209
AATGCATT	0.259
TAATTACA	0.259

Sequence	PBM E-score
ACGATTGC	0.153
AACGCGCT	-0.0706
GTATAAAC	0.26
TAGTAATA	0.27
AGATCACT	0.112
GAAGCAGC	-0.162
ACACGTAG	-0.151
AGGAATCA	0.172
GATTATTA	0.316
AAATAAGT	0.12
AAAAATCT	0.0604
CTTACCTC	-0.0461
CTTCGCCA	-0.137
CGCTTTTC	-0.0646
GTCAGCCA	0.07
CACATGTG	-0.00999
AGAGGAGC	-0.233
AACATGTG	0.257
AATAACCT	0.061
